Screening data (PubChem BioAssay)
Only a selection was taken, and hits are over-represented in it overall.
CBX7 AlphaScr: CBX7 chromodomain binding inhibitors, primary screen, biochemical, AlphaScreen; Chromobox protein homolog 7 (Homo sapiens), O95931; AlphaScreen His6-CBX7 / biotin-H3K27me3 peptide binding; stronger effect = lower value; normalised signal (fraction of DMSO) (concentration not given with the values); 66,000 compounds, 1.1% hits; AID 1224903, 2016; in the data active = normalised signal below about 0.5
Target sequence (O95931 whole entry, looked up): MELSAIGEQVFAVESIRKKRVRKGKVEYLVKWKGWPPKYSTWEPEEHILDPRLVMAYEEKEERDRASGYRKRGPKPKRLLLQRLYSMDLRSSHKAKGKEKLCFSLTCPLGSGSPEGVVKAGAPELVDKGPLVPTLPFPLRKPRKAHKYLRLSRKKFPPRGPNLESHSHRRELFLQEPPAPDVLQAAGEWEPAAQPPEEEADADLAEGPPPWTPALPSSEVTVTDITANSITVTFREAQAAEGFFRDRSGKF
Each line names hits and unclear results; the compound was inactive in the other large screens.

CCOC(=O)c1cnc2c(C)cc(Cl)cc2c1Nc1cccc(C(=O)O)c1	none
CCCNC(=O)c1cc2nc(-c3ccc(C)cc3)cc(C(F)(F)F)n2n1	none
O=C(Nc1ccc(Cl)cc1)Nc1ccc(Nc2ccccc2)cc1	none
COC(=O)c1c[nH]n2c(NC3CCC(C)CC3)c(-c3cccc(F)c3)nc12 (stereo not drawn)	CBX7 AlphaScr 0.33
O=c1oc2ccc(Br)cc2cc1-c1nc2ccccc2c(=O)[nH]1	none
CCOc1cccc(C(=O)Nc2cccc(-c3nc4cc(C)cc(C)c4o3)c2C)c1	none
Cc1sc2nc(Cc3ccccc3)nc(Nc3cccc(C(F)(F)F)c3)c2c1C	none
CC(=O)Nc1ccc(-c2nc3ccc(-c4nc5ccccc5o4)cc3[nH]2)cc1	none
CCOC(=O)c1cnc2c(C)cc(Cl)cc2c1Nc1ccc(N2CCOCC2)cc1	CBX7 AlphaScr 0.26
Cc1ccc(-c2csc(NC(=O)c3cc4ccccc4oc3=O)n2)cc1	none
Cc1ccn2c(NC(=O)C3CCCCC3)c(-c3ccc(F)cc3)nc2c1	none
CCN1CCCc2cc(CN(CCN3CCOCC3)C(=O)Nc3ccc(C)c(C)c3)ccc21	CBX7 AlphaScr 0.22
CC1CCN(c2ccc3nnc(-c4ccccc4)n3n2)CC1	none
CC1CCCC(C)N1c1nnc(NC(=O)Nc2ccccc2Cl)s1 (stereo not drawn)	none
Cc1ccc(-n2cc(-c3ccc4c(c3)OCO4)nc2SCC(=O)Nc2ccccc2)cc1	none
CCCc1cc(-c2nc(-c3cccc([N+](=O)[O-])c3)cs2)ccn1	CBX7 AlphaScr 0.429
Cc1ccc(C)c(NC(=O)c2cnn(-c3ccccc3)c2C2CCN(C(=O)OC(C)(C)C)CC2)c1	none
CCOC(=O)c1cnc2ccc(OCC)cc2c1N1CCN(c2ccccn2)CC1	none
COc1ccc(NC(=O)c2ccc3c(c2)C(=O)N(c2ccccc2OC)C3=O)cc1	none
Cc1ccccc1C(=O)Nc1cccc(-c2nc3ccccc3[nH]2)c1	none
CCOC(=O)c1cnc2c(C)cc(C)cc2c1Nc1ccc(OCC)cc1	none
C=CCc1cc(C)ccc1OCC(O)CN1CCOCC1 (stereo not drawn)	none
Cc1cccc(NC(=O)CSc2nccn2-c2ccc(Cl)cc2)c1C	CBX7 AlphaScr 0.44
CCN(C(=O)c1ccc2c(=O)n3c(nc2c1)CCCCC3)c1cccc(Cl)c1	none
Cc1ccc(C)c(N2CCN(C(=O)c3cccc(NC4=NC5CS(=O)(=O)CC5S4)c3)CC2)c1 (stereo not drawn)	none
COc1cccc2sc(NC(=O)c3ccc(S(=O)(=O)N4CCCCC4C)cc3)nc12 (stereo not drawn)	none
Cc1ccc(S(=O)(=O)CC(=O)Nc2ccc(S(=O)(=O)Nc3nccc(C)n3)cc2)cc1	none
Cc1ccn2c(Nc3ccccc3)c(-c3cccnc3)nc2c1	none
COc1ccc(-c2cc(C(F)(F)F)n3nc(C(=O)Nc4cccc(Cl)c4Cl)c(Cl)c3n2)cc1OC	none
Cc1[nH]c2c(ccc3ccccc32)c(=O)c1CN1CCCCC1	none
O=C1Nc2cc(C(=O)N3CC=C(c4ccccc4)CC3)ccc2Nc2ccccc21	none
COc1cccc(CNc2ccc3c(c2)nc(C)n3C)c1OC	none
O=C(Nc1cccc(O)c1)c1nn2c(C(F)(F)F)cc(-c3ccccc3)nc2c1Br	none
Cc1ccc(-n2cc(-c3ccc4c(c3)OCO4)nc2SCC(=O)Nc2cc(C)cc(C)c2)cc1	CBX7 AlphaScr 0.494
CCCCN(CC)S(=O)(=O)c1ccc(C(=O)Nc2nnc(COC)o2)cc1	CBX7 AlphaScr 0.062
CCNc1ccc(Br)cc1-c1nc2ccccc2n(CC)c1=O	CBX7 AlphaScr 0.27
Cc1ccc(Nc2c(-c3ccccn3)nc3ccc(Br)cn23)cc1	none
CCOc1ccc(CNC(=O)CN2C(=O)COc3ccccc32)cc1OC	none
CCCOc1ccc(C(=O)N(Cc2ccc(OC)c(OC)c2)C2CCS(=O)(=O)C2)cc1 (stereo not drawn)	none
CCN(CC)S(=O)(=O)c1ccc2c(c1)N(CC(=O)NC1CCCC1)C(=O)CS2	none
O=C(Nc1cccc(C(F)(F)F)c1)NC1(c2ccccc2)CC1	none
c1ccc(Oc2ccc(Nc3c4c(nc5ccccc35)CCC4)cc2)cc1	none
O=[N+]([O-])c1ccc(-c2nc(-c3ccccn3)no2)cc1	none
CN(C1CCCCC1)S(=O)(=O)c1ccc(C(=O)Nc2nc(-c3ccncc3)cs2)cc1	none
Cc1nc(Oc2ccc(Br)cc2)c2c3c(sc2n1)CCCC3	none
C=CCc1ccccc1OCC(O)CN1CCN(c2ccc(C)cc2)CC1 (stereo not drawn)	CBX7 AlphaScr 0.25
Cc1ccc(Nc2c(-c3ccccc3)nc3cc(C)ccn23)cc1	none
CC(=O)Nc1ccc(N2C(=O)CC(NCCN3CCOCC3)C2=O)cc1 (stereo not drawn)	none
Cc1cc2ncn(CC(O)COCC3CC=CCC3)c2cc1C (stereo not drawn)	none
COC(=O)c1c[nH]n2c(=O)c(Cc3cc(C)ccc3C)c(C)nc12	none
CCCCN1CCCc2cc(CN(CCCN3CCOCC3)C(=O)Nc3ccccc3)ccc21	none
COC(=O)c1c[nH]n2c(NC3CCC(C)CC3)c(-c3ccc(Cl)cc3)nc12 (stereo not drawn)	CBX7 AlphaScr 0.33
O=C(CCCCCn1c(=O)c2sccc2n(Cc2ccccc2F)c1=O)NCc1ccccc1	none
O=C(NC1CCCCCCC1)C1c2cccn2CC(=O)N1Cc1ccc(Cl)cc1 (stereo not drawn)	none
CCCOc1ccc(C2C(=O)N(C3CCCCCC3)CC(=O)N2Cc2ccc(C)cc2)cc1OC (stereo not drawn)	none
CCn1cc(C(=O)N(C)c2cccc(C(F)(F)F)c2)c2cc(OC)c(OC)cc2c1=O	none
Cc1ccc(-c2noc(CCC(=O)NCCCOC(C)C)n2)cc1	none
Cc1ccc(OCc2nc(-c3ccc(Cl)cc3)no2)cc1C	none
COc1ccc2c(c1)nc(C)n2Cc1ccccc1	none
O=C(Nc1nnc(Cc2ccc(Cl)cc2)s1)C(F)(F)F	none
CCOc1ccccc1NC(=O)c1cn(-c2ccc(F)cc2F)c(=O)c2ccccc12	none
CCc1nnc(NC(=O)c2ccc(S(=O)(=O)N(CCOC)CCOC)cc2)o1	none
Cc1ccc(CCNC(=O)CN2C(=O)COc3ccc(C(C)(C)C)cc32)cc1	none
CC1CC(C)CN(S(=O)(=O)c2ccc(C(=O)Nc3nnc(-c4cccs4)o3)cc2)C1 (stereo not drawn)	none
COc1cc(Nc2nc(SCC(=O)Nc3cc(C)[nH]n3)nc3ccccc23)cc(OC)c1	none
O=C(Nc1ccc(F)cc1F)C1CC(c2ccc(F)cc2)=NO1 (stereo not drawn)	none
Cc1ccccc1Nc1ncc(F)c(Nc2ccccc2C)n1	none
CCOc1ccc(-c2nnc(SCC(=O)Nc3ccccc3)c3ccccc23)cc1	none
COc1ccc(Nc2c(-c3ccccn3)nc3ccc(C)cn23)cc1	CBX7 AlphaScr 0.06
CCOC(=O)c1ccc2c(c1)N(Cc1ccc(C)cc1)C(=O)c1ccccc1S2	none
CCOC(=O)Cn1c(=O)c(-c2cc(Br)ccc2NC)nc2cc3ccccc3cc21	none
CCOC(=O)c1cnc2ccc(OCC)cc2c1N1CCN(Cc2ccccc2)CC1	CBX7 AlphaScr 0.498
COc1cccc(CNc2ccc3c(c2)nc(C)n3Cc2ccccc2)c1OC	CBX7 AlphaScr 0.31
CCn1c(C(=O)N2CCC(C(=O)NC(C)c3ccc4c(c3)OCCO4)CC2)cc2sccc21 (stereo not drawn)	none
Cc1ccc(-c2nc3ccccn3c2Nc2ccc(F)cc2)cc1	none
COC(=O)c1c[nH]n2c(NC3CCCCCC3)c(-c3cccc(C)c3)nc12	CBX7 AlphaScr 0.44
Cc1cc2ncn(CC(O)COCc3ccccc3)c2cc1C (stereo not drawn)	CBX7 AlphaScr 0.0512
CCc1ccc(CNC(=O)Cc2cn(C)c3ccccc23)cc1	none
